High-throughput results deposited in PubChem BioAssay by National Center for Advancing Translational Sciences (NCATS).
D2 PAM-1: positive allosteric modulators of human D2 dopamine receptor; P14416; HEK293 T-REx D2, calcium flux, EC20 dopamine potentiation; potentiation, % at 10 µM; actives 0.34% (n = 340,000); AID 485347;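 active = potentiation over 3 SD above the plate norm, cut at about 30% in these data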; note: 0% is about no effect
Target sequence (P14416 whole entry, looked up): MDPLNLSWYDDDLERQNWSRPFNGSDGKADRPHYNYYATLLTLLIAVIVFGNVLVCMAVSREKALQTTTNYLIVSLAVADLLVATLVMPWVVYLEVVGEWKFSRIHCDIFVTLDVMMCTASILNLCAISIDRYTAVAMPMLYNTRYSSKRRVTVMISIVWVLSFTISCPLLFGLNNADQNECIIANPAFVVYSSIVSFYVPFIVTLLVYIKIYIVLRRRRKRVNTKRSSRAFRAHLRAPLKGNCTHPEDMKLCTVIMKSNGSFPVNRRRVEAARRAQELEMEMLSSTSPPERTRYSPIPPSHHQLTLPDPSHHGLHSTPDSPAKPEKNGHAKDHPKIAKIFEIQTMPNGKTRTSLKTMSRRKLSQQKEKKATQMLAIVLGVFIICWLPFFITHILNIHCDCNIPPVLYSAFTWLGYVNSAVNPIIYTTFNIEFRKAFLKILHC
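Tetracycline-induced Hek293 Trex D2 cells, force-coupled to calcium, loaded with no-wash calcium dye. Compound added with 180 s kinetic read for agonism, then EC20 dopamine and a further 180 s read for potentiation.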
D2 ag-1: activates the human D2 dopamine receptor; activation, % (no concentration beside the values); actives 0.084% (n = 360,000); P14416; DiscoveRx PathHunter D2 beta-arrestin, luminescence, 90 min; 100% = 57 uM dopamine signal; in the data active = activation above about 40%; inconclusive = between about 15% and that limit
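Agonist mode: compounds alone added to overnight-plated D2 PathHunter cells for 90 min at 37 C, with 57 uM final dopamine (EC100) defining full response. Beta-arrestin recruitment detected by chemiluminescent reagent, read after 1 h at ambient temperature.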
D2 antagonist: antagonizes the human D2 dopamine receptor. P14416. HEK293 TREx D2 cells, calcium flux, dopamine EC80. inhibition, % at 10 µM. actives 2% (n = 340,000); in the data active = inhibition above about 30%; inactive = below that, where a call was filed; note: 0% is about no effect
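HEK293 T-REx D2 cells, tet-induced, calcium dye no-wash. Cpd pintool add, 180 s kinetic, then EC80 DA, 180 s kinetic. Ca flux read.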
D2 PAM-2: human D2 receptor positive allosteric modulation; potentiation, % (concentration not given with the values); P14416; AID 624464; DiscoveRx D2 beta-arrestin cells, luminescence, 90 min; 100% = 57 uM dopamine signal; actives 0.23% (n = 360,000); in the data active = potentiation above about 50%; inconclusive = mostly about 30% to 49%
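D2 cells co-treated with compound plus 50 nM dopamine (EC20) for 90 min at 37 deg C to detect potentiation. Beta-arrestin recruitment was read as enzyme-fragment luminescence after 1 h at ambient temperature. Full response was set by 57 uM dopamine.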
D2 ag-2: agonists of human D2 dopamine receptor | P14416 | actives 0.53% (n = 340,000) | activation, % at 2 µM | HEK293 T-REx D2 cells, calcium flux agonist mode;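 active = activation over 3 SD above normal in the single-dose calcium agonist read, cut at about 30% in these data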; note: 0% is about no effect
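Agonism scored from kinetic calcium signal (1 read/sec, 180 s) following compound pin transfer, after a 10 s baseline. Cells: HEK293 Trex line expressing inducible D2 receptor coupled to calcium, dye-loaded after overnight culture at 30 C.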
D3 ag: activates human D3 dopamine receptor beta-arrestin recruitment; shares compounds with D2 ag-2; DiscoveRx D3 beta-arrestin cells, luminescence, 90 min; Potency, µM (highest dose often 76.9 µM), for inactives: at the top dose activation, most hits filed as activators; actives 4% (n = 2,300); AID 720506;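 note: potency is the fitted concentration of half-maximal effect; 100% = dopamine control response; nearly all actives have a fitted effect of over 70% in size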
D2 ag-3: activates human D2 dopamine receptor in D3 counterscreen. shares compounds with D2 ag-2. DiscoveRx PathHunter D2 beta-arrestin, luminescence, 90 min; response scale: percent relative to full dopamine signal. Potency, µM (highest dose often 76.9 µM), without a hit: top-dose activation, usual class: activators. actives 5.9% (n = 2,300). AID 720507; note: potency is the fitted concentration of half-maximal effect; % of control where 0% means no effect; nearly all actives have a fitted effect of over 70% in size
Active calls of the source: *; ? = inconclusive; / = no result given. Sampled rows, rich in hits. Any-hit rate of the full collection: about 2.4%. Unless noted, calls come from the whole dose curve; as a rule, active = well fitted activation curve with a large enough effect; inconclusive = small, poorly fitted or top-dose-only effect; inactive = flat fitted curve, though single readings scatter.

SMILES	D2 PAM-1	D2 ag-1	D2 antagonist	D2 PAM-2	D2 ag-2	D3 ag	D2 ag-3
Cc1ccc(C)c(NC(=O)CN2C(=O)NC(CCc3ccccc3)C2=O)c1 (configuration not stated)	/	-6	/	-6	/	/	/
COCc1c(C(=O)N2CCN(Cc3ccc4c(c3)OCO4)CC2)oc2ccccc12	-21	46*	70*	16	70*	15%	10µM*
O=C(CSc1nnc(CNC(=O)c2c(F)cccc2F)o1)c1ccccc1	-8	2	-2	14	-2	/	/
CCCn1c(COc2ccccc2)nc2ccccc21	/	?	/	3	/	?	18%
C=C(C)C(=O)Nc1cccc(C2=NOC3(C2)C[C@@H](C(N)=O)N(C(=O)c2ccc(OC)cc2)C3)c1 (some centres not stated)	-6	-2	8	-6	0	/	/
O=C(NCC(c1ccco1)N1CCN(c2ccccc2F)CC1)C1CCCCC1 (configuration not stated)	-31	?	59*	-6	77*	?	?
COc1cc(CNCCN2CCOCC2)ccc1OCC(=O)NC(C)(C)C	-15	-2	5	-4	34*	-8%	-2%
O=S(=O)(NCc1ccccc1)c1ccc(S(=O)(=O)N2CCCCC2)cc1	-4	-2	5	0	0	/	/
Cc1sc2ncnc(N3CCC(C(=O)Nc4ccc(Br)cc4Br)CC3)c2c1C	-4	1	-14	-7	0	/	/
COc1cc(C(C)=O)ccc1OCC(O)CN1CCN(c2ccccc2)CC1 (configuration not stated)	-27	46*	85*	9	85*	?	?
O=C(Nc1ccccc1-c1ccccc1)NC1CC2CCCC(C1)N2CCc1ccccc1 (configuration not stated)	-18	-5	8	-10	0	/	/
CCc1ccc(CNC(=O)c2ccc(CS(=O)(=O)Cc3cccc(C)c3)o2)cc1	/	/	/	/	0	/	/
COc1cccc(CN(C)C(=O)c2cccc(S(=O)(=O)N3CCN(Cc4ccccc4)CC3)c2)c1OC	0	-3	0	-12	2	29%	20%
COc1cc(NC(=O)c2cc3nc(-c4ccccc4)cc(-c4ccccc4)n3n2)c(OC)cc1Cl	-7	/	/	/	1	/	/
Cc1cccc(C)c1NC(=O)C[n+]1cc(-c2ccccc2)n2c1CCC2	-25	7	28	0	75*	-10%	12%
Cc1cccc(CSc2ncccc2C(=O)O)c1	5	1	-20	-3	1	/	/
COc1ccccc1CNC(=O)c1cc(S(=O)(=O)N2CCN(c3ccccc3)CC2)ccc1Cl	/	0	/	-22	/	/	/
NC[C@H](Cc1ccccc1)NCCCCC1CCCCC1	-18	-2	-3	-9	33*	2%	10%
Cc1cc(C)n2c(SCC(=O)N(C)C3CCS(=O)(=O)C3)nnc2n1 (configuration not stated)	-12	-2	28	-23	60*	4%	6%
Cc1cccc(NC(=O)c2nc[nH]c2C(=O)NCc2ccccc2)c1	-11	-4	-7	-7	0	-5%	-4%
O=C(Nc1ccc(Oc2ccccc2)cc1)N[C@@H](Cc1ccccc1)C(=O)O	7	-4	0	7	0	/	/
CC(C)Oc1ccc(C(=O)Nc2c(C(=O)Nc3cccc(F)c3)oc3ccccc23)cc1	-12	/	/	/	0	/	/
COc1ccc(-c2c(-c3cc(OC)cc(OC)c3)n(C)c3ccc(-c4cccc5[nH]ccc45)cc23)cc1	16	-2	2	-1	0	0%	3%
Cn1cc(CN2CCN(c3ccc(Cl)cn3)CC2)c(-c2ccccc2F)n1	-1	0	5	-18	2	/	/
Cc1ccccc1-c1cc(C(=O)NCC2CC2)nn1CC1CC(c2cccc([N+](=O)[O-])c2)=NO1 (configuration not stated)	-5	0	-1	-3	-1	-1%	-1%
SMILES	D2 PAM-1	D2 ag-1	D2 antagonist	D2 PAM-2	D2 ag-2	D3 ag	D2 ag-3
COc1ccc2occ(C(C)=O)c2c1	-8	2	11	-11	1	/	/
CCOC(=O)Nc1sc2c(c1C#N)CCCC2	-6	-2	9	-2	0	/	/
CCCc1cc(=O)oc2cc(C)cc(OCC(=O)NC(Cc3c[nH]c4ccc(O)cc34)C(=O)O)c12 (configuration not stated)	8	-4	-24	-2	0	/	/
O=C(CN1CCN(c2ccccc2)CC1)Nc1ccc(-n2cnnn2)cc1	-22	11	51*	-1	69*	?	?
CCCCN(C)CCNC(=O)c1ccc2c(c1)NC(=O)C(N1CCCCC1)S2 (configuration not stated)	-21	-1	73*	-42	50*	?	15%
O=S(=O)(NCCc1csc2nc(-c3ccc(Cl)cc3)nn12)c1ccc(Oc2ccccc2)cc1	0	/	/	/	1	/	/
Cc1ccc(C)c(S(=O)(=O)NCC(c2ccco2)S(=O)(=O)c2ccc(F)cc2)c1 (configuration not stated)	8	/	/	/	1	/	/
O=C(c1ccco1)N1CCN(Cc2ccccc2F)CC1	-23	75*	80*	19	78*	?	?
O=C(CSc1nnc2[nH]c(=O)cc(-c3ccccc3)n12)Nc1ccc(OC(F)(F)F)cc1	0	/	/	/	1	/	/
COc1cccc(NC(=O)c2oc3ccc(S(=O)(=O)N4CCC5(CC4)OCCO5)cc3c2C)c1	-2	/	/	/	-1	/	/
COc1cc(NC(=O)Cn2cc(C(=O)c3ccc(F)cc3)c(=O)c3ccc(C)nc32)cc(OC)c1	-11	/	/	/	-1	/	/
CCOc1ccc(-n2c(SCc3nc(-c4ccc(C)cc4)no3)nnc2-c2ccncc2)cc1	-21	-4	10	-8	47*	-8%	-1%
CC1CCCC(NC(=O)C2COc3ccccc3O2)C1C (configuration not stated)	6	-1	-14	-19	-1	-3%	-3%
COc1ccccc1CNC(=O)CC(c1ccc(F)cc1)N1Cc2ccccc2C1=O (configuration not stated)	-2	/	/	/	0	/	/
OC(CNCc1ccccc1)COCc1ccc(Cl)cc1 (configuration not stated)	13	-2	-12	-7	1	/	/
COc1ccc(C(=O)OCC(=O)N(C)C2CCS(=O)(=O)C2)cc1Br (configuration not stated)	-3	-1	3	-4	0	/	/
Cc1ccc(OCCCCNC(C)(C)C)c([N+](=O)[O-])c1	-15	-2	-8	-32	0	/	/
N#CCC(=O)NCCCc1ccccc1	-5	-4	6	-4	41*	-6%	-5%
